The text below walks through data of PubChem BioAssay (NCI).

The panel holds about 83,000 compounds, 20% with a hit somewhere; the sample as a whole holds those more often.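 96-well plates, one dose, 48 hours. Percent growth reported; active if below 10.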 A number with no mark means an inactive call. Activity calls are given as the source filed them.

The first assay relates to T-47D breast. Description: NCI-60 one-dose screen, 48 h (100 = growth as untreated, 0 = no growth, -100 = all killed). The note with it: 10 µM.
Turning to `N#Cc1c(Cl)nc(SCc2ccc(F)cc2)nc1-c1ccc(F)cc1`, the growth is 66.8%.

Regarding `Cc1cc2c(c(O)c1Br)-c1ncoc1C(=O)[C@]1(C)CC[C@H](C(C)C)[C@H]21`, the growth was 20.6%.

Take `O=C1Nc2ccc(Cl)cc2/C1=C/c1ccc(OCc2ccccn2)cc1`: the growth is 69%.

Take `O=c1[nH]c2ccccc2cc1CSc1ccc(Nc2nccc(-c3ccc4c(c3)OCO4)n2)cc1`: the growth is 75.5%.

A further assay has as its system BT-549 breast. The assay is described as above. The note with it: 10 µM.
With `CN1C(=O)N(C)C2SC(N/N=C/C=C/c3ccccc3)=NC21` (stereo unspecified), the growth is 64.1%.

`Cc1ccc(NC(=O)c2ccc(-n3c(=O)[nH]c4ccccc4c3=O)cc2)cc1`: the growth is 24.4%.

Turning to `COc1cccc(/C=N/NC(=O)c2ccc3nc(-c4ccc(Cl)cc4)[nH]c3c2)c1O`, the growth was -96.7% (active).

For the molecule `COc1ccc2[nH]c(=O)c(CSc3nccc(-c4ccc(Cl)cc4)n3)cc2c1`, the growth is 30.6%.

Take `COc1ccc2ncc(C#Cc3cncc(C(=O)Nc4ccc(CN5CCN(C)CC5)c(C(F)(F)F)c4)c3)n2n1`: the growth is -75.7% (active).

Take `O=C(CS(=O)(=O)c1oc(-c2ccc(Cl)cc2)nc1S(=O)(=O)c1ccccc1)N1CCCC1`: the growth was -3.43% (active).

With `CC1=N/C(=C\c2ccc(N(C)C)cc2)C(=O)N1CCc1ccc(S(N)(=O)=O)cc1`, the growth is 92.7%.

`CCN1CCN(c2ccc(NC(=O)Nc3ccc(-c4cc(C(=O)NC(C)C)c5ncccc5n4)cc3)cc2C(F)(F)F)CC1`: the growth was -82.1% (active).

Take `O=C(c1ccc(Cl)cc1)C1[C@H](c2ccccc2Br)[C@@H](c2ccccc2)NC12C(=O)Nc1ccccc12` (stereo partly specified): the growth was 48%.

Take `CN1CCN(c2ccc(Nc3nc(NCCCNC(=O)C4CCCCC4)c4sccc4n3)cc2)CC1`: the growth is 69.1%.

Turning to `CC1(c2ccccc2)NC(=O)N(CC(=O)Nc2ccc(C(=O)/C=C/c3ccc(Cl)cc3)cc2)C1=O` (stereo unspecified), the growth is 1.57% (active).

On to `CC(C)c1ccc(C(=O)Nc2sc3c(c2C(N)=O)CCC(=O)C3=O)cc1`, for which the growth was 107%.

`O=c1c2ccccc2nc(COc2ccccc2)n1/N=C/c1ccc(N2CCOCC2)cc1`: the growth was 76.8%.

In the case of `CCN1CCN(Cc2ccc(NC(=O)c3cccc(-n4cc(-c5ccc(NC(C)=O)nc5)nn4)c3)cc2C(F)(F)F)CC1`, the growth was 144%.

In the case of `CCOC(=O)C1NN(c2ccc(S(N)(=O)=O)cc2)c2nc3nc(-c4cccs4)cc(-c4cccs4)c3c(=O)n21` (stereo unspecified), the growth is 50.1%.

In the case of `CN1CCN(c2ccc(C(=O)/C=C/c3cc(Br)ccc3F)cc2)CC1`, the growth is 59.3%.

For the molecule `CN(CCF)c1ccc(/C=C/C(=O)c2ccc(N)cc2O)cc1`, the growth is 64.1%.

As to `CC1(C)CC[C@]2(C(=O)O)CC[C@]3(C)C(=CC[C@@H]4[C@@]5(C)C/C(=C/c6ccncc6)[C@H](O)C(C)(C)[C@@H]5CC[C@]43C)[C@@H]2C1`, the growth is 50.8%.

Consider `CN(C)c1cccc2c(S(=O)(=O)Nc3cccc(-c4csc(NC(=O)CCCCCN5CCN(c6cc7c(cc6F)C(=O)N(C6CCC(=O)NC6=O)C7=O)CC5)n4)c3)cccc12` (stereo unspecified), for which the growth is 85.6%.

For `O=C(CSc1nnc(-c2ccc3nc(-c4ccccc4)[nH]c3c2)o1)Nc1ccc(Br)cc1`, the growth was 95.9%.

As to `CCNCCCn1c2c(c3cc(OC)c(OC)cc3c1=O)C(=O)c1cc3c(nc1-2)OCO3`, the growth was 36.2%.

On to `Cn1c(O)c(N=Nc2nc(-c3cc4ccccc4oc3=O)cs2)c2cc(Br)ccc21`, for which the growth was 59.6%.

As to `Clc1ccc(/C=N/Nc2ncnc3sc4c(c23)CCN(Cc2ccccc2)C4)cc1`, the growth was -6.23% (active).

Take `Cc1ccc(CSc2nc(-c3ccc(F)cc3)c(C#N)c(=O)[nH]2)cc1`: the growth is 84.2%.

With `COc1csc(/C=N/NC(=O)c2[nH]c3ccc(Br)cc3c2-c2ccccc2)c1`, the growth is 31.8%.

Consider `CCOC(=O)N/C(=C1/OCCN1C)[P+](c1ccccc1)(c1ccccc1)c1ccccc1`, for which the growth is 75.4%.

On to `COc1ccc(/C=C/C(=O)c2ccc(S(=O)(=O)NCCNc3nc(Nc4ccc(F)cc4)nc(N(C)C)n3)cc2)cc1`, for which the growth was 36.2%.

In the case of `N#Cc1c(NC(=O)c2ccc(C(F)(F)F)c(Cl)c2)sc2c1CCC(=O)C2`, the growth is -82.1% (active).

Consider `O/N=C(\CSc1nnc(-c2c[nH]c3ccccc23)n1-c1ccccc1)c1ccc(Cl)cc1`, for which the growth is -66.7% (active).

Take `CN1CCCN(Cc2ccc(C(=O)Nc3cccc(Nc4ccc5c(O)cccc5n4)c3)cc2C(F)(F)F)CC1`: the growth was -75.2% (active).

Consider `O=c1[nH]c2ccccc2cc1CSc1ccc(Nc2nccc(-c3ccc(C(F)(F)F)cc3)n2)cc1`, for which the growth was 31.7%.

Take `O=c1cc(-c2ccccc2)oc2cc(OCCCCNCc3ccccc3)cc(O)c12`: the growth is 78.5%.

Regarding `COc1ccccc1[C@H]1C(C(=O)c2ccc(Cl)cc2)C2(N[C@@H]1c1ccccc1)C(=O)Nc1ccc(Cl)cc12` (stereo partly specified), the growth was -1.27% (active).

Regarding `N#Cc1c(Cl)nc(SCc2ccc(F)cc2)nc1-c1ccc(F)cc1`, the growth was 95.4%.

On to `Cc1cc2c(c(O)c1Br)-c1ncoc1C(=O)[C@]1(C)CC[C@H](C(C)C)[C@H]21`, for which the growth was -24.6% (active).

Consider `O=C1Nc2ccc(Cl)cc2/C1=C/c1ccc(OCc2ccccn2)cc1`, for which the growth was 78.8%.

Regarding `O=c1[nH]c2ccccc2cc1CSc1ccc(Nc2nccc(-c3ccc4c(c3)OCO4)n2)cc1`, the growth was 65.5%.
